The record followed here is PubChem BioAssay AID720706 (Broad Institute, 2013).

The campaign covered roughly 350,000 compounds. About 5,500 (1.6%) were called active.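 The calls were made as follows: active = significant combined selectivity score with lowered wild-type GFP, culture density cut under 30%, mutant RFP and density less affected; inactive = any of these conditions unmet.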 For the sample, actives were picked, then their nearest neighbours and some compounds at random.

A short description of the test: GFP drop in mixed WT/humanized-ribosome E. coli culture – GFP/RFP fluorescence, OD600, single point, bacterial rRNA inhibitor project, primary screen (AID 720706). To be noted: E. coli WT GFP vs humanized-ribosome RFP mutants, 24 h; GFP signal change (wild-type ribosome): stronger effect = lower value, DMSO median 0, no signal -100; OD600 change: measured here: OD600 growth, DMSO median 0, no signal -100; RFP signal change: measured here: RFP humanized mutant strains, DMSO median 0, no signal -100, concentration not given here.
Regarding `C[C@@H]1CN([C@@H](C)CO)C(=O)c2cccc(N(C)C)c2O[C@@H]1CN(C)S(C)(=O)=O`, the GFP signal change (wild-type ribosome) is 0.068% (inactive), the OD600 change was 11.7% and the RFP signal change came out at 1.6%.
As to `CCC(=O)N1CC2(CN(C(=O)Nc3ccccc3F)C2)c2c([nH]c3cc(OC)ccc23)[C@H]1CO`, the GFP signal change (wild-type ribosome) was -3.51% (inactive), the OD600 change is -1.81% and the RFP signal change was 1.22%.
On to `CCCNC(=O)N(C)C[C@@H]1Oc2ncc(-c3cccc(C#N)c3)cc2C(=O)N([C@@H](C)CO)C[C@@H]1C`, for which the GFP signal change (wild-type ribosome) is 5.65% (inactive), the OD600 change stood at 14.1% and the RFP signal change was -4.23%.
The matching figures for `FC(F)Oc1ccc(NC(=S)NCc2ccco2)cc1Cl`: -29.1% (active), -8.22% and 5.68%.
The matching figures for `CCOC(=O)C1C(=O)NCC1c1ccccc1` (stereo unspecified): 8.68% (inactive), -9.73% and 1%.
For the compound `COc1ccc(NC(=O)N2C[C@H](O)COC[C@@H]3O[C@@H](CC(=O)NCc4ccccc4OC)CC[C@H]32)cc1`, the GFP signal change (wild-type ribosome) is -1.91% (inactive), the OD600 change was -2.52% and the RFP signal change is -1.31%.
Consider `O=C(Nc1ccc(F)cc1)N1CCCC(c2nc3c(nnn3Cc3ccccc3Cl)c(=O)[nH]2)C1` (stereo unspecified), for which the GFP signal change (wild-type ribosome) is 5.54% (inactive), the OD600 change is 16.4% and the RFP signal change was 5.16%.
With `O=C(NCCNc1ccccc1[N+](=O)[O-])c1ccccc1F`, the GFP signal change (wild-type ribosome) was -8.66% (inactive), the OD600 change worked out at 7.69% and the RFP signal change was found to be -6.27%.
With `Cc1ccccc1-n1nc(SCC(=O)O)sc1=S`, the GFP signal change (wild-type ribosome) is -0.028% (inactive), the OD600 change was 2.15% and the RFP signal change was 5.05%.
In the case of `CCCC#Cc1cnc2c(c1)C(=O)N([C@H](C)CO)C[C@@H](C)[C@@H](CN(C)C(=O)Nc1ccccc1OC)O2`, the GFP signal change (wild-type ribosome) is 4.88% (inactive), the OD600 change was 7.2% and the RFP signal change was found to be -1.58%.
For the compound `Cc1cc(C(=O)OCC(=O)N2c3ccccc3NC(=O)C2(C)C)c(C)n1-c1ccccc1`, the GFP signal change (wild-type ribosome) is -9.02% (inactive), the OD600 change was -33.1% and the RFP signal change was -9.39%.
On to `COc1ccccc1OCCCC(=O)Nc1ccc2c(c1)OCCO2`, for which the GFP signal change (wild-type ribosome) is -2.92% (inactive), the OD600 change was -5.58% and the RFP signal change is -2.87%.
Consider `COc1ccc(Br)cc1/C=N/Nc1ccc(S(=O)(=O)Nc2ccccc2C(=O)O)cc1[N+](=O)[O-]`, for which the GFP signal change (wild-type ribosome) was -24.6% (active), the OD600 change is 15.1% and the RFP signal change is -1.87%.
On to `COCCNc1cc(-c2ccccc2)nc2cc(-c3cccc(F)c3)nn12`, for which the GFP signal change (wild-type ribosome) is -14.8% (active), the OD600 change was 8.3% and the RFP signal change was -4.74%.
With `O=[N+]([O-])c1ccccc1NCc1ccccc1Cl`, the GFP signal change (wild-type ribosome) was -29.2% (active), the OD600 change was -20.4% and the RFP signal change is -10.2%.
Turning to `C[C@@H]1CN([C@H](C)CO)C(=O)c2cc(NS(C)(=O)=O)ccc2O[C@H]1CN(C)C(=O)Nc1cccc2ccccc12`, the GFP signal change (wild-type ribosome) was 2.55% (inactive), the OD600 change is 10.8% and the RFP signal change is 2.43%.
The matching figures for `COc1ccc(-c2cc3nc(NCCOc4ccccc4)ccn3n2)cc1`: -7.79% (inactive), -16.3% and 16.5%.
The matching figures for `Brc1ccccc1CN1CCC(Cc2ccccc2)CC1`: -24.7% (active), -12% and -3.42%.
Consider `COc1ccc(C(=O)NC(=S)NC2CCCCC2)cc1`, for which the GFP signal change (wild-type ribosome) was -49.8% (inactive), the OD600 change is -73.1% and the RFP signal change came to -12.9%.
The matching figures for `Oc1ccc(/C=N/N(Cc2ccccc2)c2ccccc2)cc1`: -13.9% (inactive), -1.62% and 0.2%.
Consider `O=C(NC1CCCCC1)N1CC2(C1)[C@H](c1ccccc1)[C@@H](CO)N2S(=O)(=O)Cc1ccccc1`, for which the GFP signal change (wild-type ribosome) is -0.158% (inactive), the OD600 change worked out at -18.2% and the RFP signal change is 1.15%.
The matching figures for `Cc1snc(SCc2c(F)cccc2Cl)c1C#N`: -4.85% (inactive), -10.8% and -3.63%.
For the compound `Cc1ccc(S(=O)(=O)NC(C)C(=O)NCc2ccc(Cl)cc2)cc1` (stereo unspecified), the GFP signal change (wild-type ribosome) is -22.7% (active), the OD600 change was -10.8% and the RFP signal change was -4.03%.
As to `CCCCN1CC(C)(C)[C@H](CC(=O)Nc2ccc(Br)cc2)C1=O`, the GFP signal change (wild-type ribosome) is -12.6% (inactive), the OD600 change was -27.4% and the RFP signal change came out at -4.18%.
Consider `COc1cccc(OC)c1C(=O)N1CCN(Cc2ccccc2F)CC1`, for which the GFP signal change (wild-type ribosome) is 11.6% (inactive), the OD600 change is 16.8% and the RFP signal change was 0.962%.
For the compound `C[C@H](CO)N1C[C@H](C)[C@H](CN(C)S(C)(=O)=O)Oc2ncc(C3=CCCC3)cc2C1=O`, the GFP signal change (wild-type ribosome) is 4.58% (inactive), the OD600 change is 6.67% and the RFP signal change was -1.55%.
For `Cc1ccnc(NC(=O)CNC(=O)c2ccccc2)c1`, the GFP signal change (wild-type ribosome) was 0.565% (inactive), the OD600 change is 1.47% and the RFP signal change was 0.604%.
The matching figures for `CN(c1ccccc1)S(=O)(=O)c1ccc(C(=O)NCCc2ccccc2)cc1`: -12.7% (inactive), -28.7% and -1.12%.
For the compound `CCN(CC)S(=O)(=O)c1ccc(N2CCCC2)c(NC(=O)c2ccc([N+](=O)[O-])o2)c1`, the GFP signal change (wild-type ribosome) was -27.2% (active), the OD600 change was 5.04% and the RFP signal change turned out to be 9.95%.
`COc1cccc(C(NC(C)=O)c2nc(-c3cnc4ccccc4c3)cs2)c1` (stereo unspecified): the GFP signal change (wild-type ribosome) was 1.07% (inactive), the OD600 change was determined as 7.87% and the RFP signal change was -4.72%.
As to `CCn1c(NC(=O)c2nn(C)cc2Br)nc2ccccc21`, the GFP signal change (wild-type ribosome) was -17.8% (active), the OD600 change is -7.54% and the RFP signal change amounted to 6.47%.
For `COc1ccc(CN(C)C[C@@H]2Oc3ccc(NS(=O)(=O)c4cn(C)cn4)cc3C(=O)N([C@@H](C)CO)C[C@@H]2C)cc1`, the GFP signal change (wild-type ribosome) was 2.98% (inactive), the OD600 change came out at 9.11% and the RFP signal change was -0.744%.
